ST2 IL33 inh = inhibitors of human ST2 (IL1RL1) binding to IL-33 | 78,000 compounds, 2.3% hits | AlphaLISA ST2-Fc/biotin-IL-33 interaction, 1 h | Q01638 | inhibition, % for hits at 17 µM; in the data active means inhibition above about 30%
Target sequence (Q01638 whole entry, looked up): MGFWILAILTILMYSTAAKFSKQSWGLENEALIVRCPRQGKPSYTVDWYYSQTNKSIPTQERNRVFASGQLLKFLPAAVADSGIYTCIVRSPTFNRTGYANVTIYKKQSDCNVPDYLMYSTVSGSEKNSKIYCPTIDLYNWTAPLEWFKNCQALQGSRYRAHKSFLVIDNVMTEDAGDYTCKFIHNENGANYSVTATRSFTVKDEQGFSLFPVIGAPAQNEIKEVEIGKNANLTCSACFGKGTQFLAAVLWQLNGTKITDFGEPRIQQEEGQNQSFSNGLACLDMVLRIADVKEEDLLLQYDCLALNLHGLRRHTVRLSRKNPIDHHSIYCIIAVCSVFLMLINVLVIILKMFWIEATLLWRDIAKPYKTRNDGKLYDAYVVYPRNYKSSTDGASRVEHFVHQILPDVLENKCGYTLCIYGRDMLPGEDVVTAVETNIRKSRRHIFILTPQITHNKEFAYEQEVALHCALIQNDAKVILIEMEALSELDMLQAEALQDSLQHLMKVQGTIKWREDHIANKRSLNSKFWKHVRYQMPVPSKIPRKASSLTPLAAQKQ
Active calls of the source: *; i = inactive. Only a selection was taken, and hits are over-represented in it overall.

SMILES	ST2 IL33 inh
O=C(N[C@H]1C[C@H]2C(=O)NC[C@@H](CCC(=O)N3CCN(c4ccccc4)CC3)N2C1)C1CC1	i
CCOC(=O)CC1=C(C(=O)OCC)C(c2ccc(C)o2)C(C#N)=C(N)O1 (centres undefined)	i
CCCCN(C)C(=O)c1nn(-c2ccc(Cl)cc2)c(=O)c2ccccc12	i
COC(=O)C1=C(C)Nc2nc(SCc3ccccc3)[nH]c(=O)c2C1c1ccc(OC)cc1 (centres undefined)	i
COc1ccc(NS(=O)(=O)c2ccc(NC(=O)c3cccnc3)cc2)nn1	i
CCOC(=O)C1(CC2CC2)CCN(Cc2ccc(SC)cc2)CC1	i
CCCCn1cnc2cc(NCc3ccc(Br)cc3)ccc21	i
Cc1csc2ncc(C(=O)Nc3ccc(C(C)C)cc3)c(=O)n12	i
CC1=NN(c2ccc(Cl)c(C(=O)O)c2)C(=O)/C1=C\c1ccc(Cl)cc1	48.0%*
CC(=C/c1ccccc1)/C=C1/SC(=O)N(c2ccc(O)cc2)C1=O	45.0%*
COc1cc([N+](=O)[O-])cc(CN2CCN(Cc3ccccc3)CC2)c1O	i
CCOc1ccc(OCC(=O)Nc2c(C(=O)Nc3cccc(F)c3)oc3ccccc23)cc1	i
Cc1nc2c3c(-c4ccccc4)nc(N4CCC(C)CC4)nc3nn2c(C)c1CCC(=O)O	i
CCOc1ccc(CNC(=O)C(C(C)C)N2CCN(C)C(=O)C2=O)cc1 (centres undefined)	i
CC(=O)n1cc(/C=C2\N=C(c3ccc(Cl)cc3)OC2=O)c2cc(Br)ccc21	i
O=C(NC(Nc1ccc(C(F)(F)F)cc1Cl)C(Cl)(Cl)Cl)c1cccnc1 (centres undefined)	63.0%*
COc1ccc(OCCOc2ccc(OC)cc2)cc1	i
OCCC1CN(Cc2cccc3nonc23)CCN1Cc1ccccc1F (centres undefined)	i
COCCN1C(=O)N(CCc2ccccc2)C(=O)C12CCN(C1CCSC1)CC2 (centres undefined)	i
CCOC(=O)C1=C(N)OC2=C(C(=O)CCC2)C1c1cccc(Br)c1 (centres undefined)	i
Cc1ccccc1C1=N/C(=C\C=C\c2ccccc2)C(=O)O1	42.0%*
COc1cccc(-c2cc(CNC(=O)C(C)(C)NC(=O)c3cccs3)on2)c1	i
Cc1nn(-c2cccc(Cl)c2)c2c1C(c1cccc([N+](=O)[O-])c1)C(C#N)=C(N)O2 (centres undefined)	45.0%*
CC(=O)NC(=O)c1cc2cc(Cl)cc(Cl)c2oc1=Nc1cccc(C#N)c1	i
COc1cccc(CC2=NOC(C(=O)N3CCC(Oc4ccccc4OC)CC3)C2)c1 (centres undefined)	i
SMILES	ST2 IL33 inh
COc1ccc(/C=C2/SC(=O)N(CC(=O)Nc3cc(C)on3)C2=O)cc1OC	35.0%*
COc1cc(S(=O)(=O)NCCOC23CC4CC(CC(C4)C2)C3)ccc1Cl	i
CCCC(C)NC(=O)c1ccccc1F (centres undefined)	i
O=C(O)C1(CCCc2ccccc2)CCCN(c2ncccn2)C1 (centres undefined)	i
N#Cc1ccc(-c2ccccc2)nc1SCC(=O)c1ccc(O)c(O)c1	i
O=C(CCn1c(=O)c2sccc2n(Cc2ccc(F)cc2Cl)c1=O)NCc1ccccc1	i
CC(=O)Nc1ccc2c(c1)NC(=O)CC2c1ccnc2ccccc12 (centres undefined)	i
O=C(CN1C(=O)/C(=C\c2ccc(C(F)(F)F)cc2)Sc2ccccc21)N1CCCC1	30.0%*
c1ccc(-c2csc(C3COc4ccccc4O3)n2)cc1 (centres undefined)	i
O=C(CSc1nnc2c(n1)[nH]c1ccccc12)Nc1nc2ccc([N+](=O)[O-])cc2s1	i
COc1ccc(Nc2ncnc(N)c2[N+](=O)[O-])cc1OC	i
CCOC(=O)Nc1ccncc1[N+](=O)[O-]	i
CC(C)(C)SCCNC(=O)c1ccc(Cl)cc1Cl	i
COC[C@H]1CCCN1[C@@H]1[C@H](O)[C@H](CO)O[C@@H]1CNC(=O)c1ccco1	i
CN(C)c1ccc(C=C2c3cc([N+](=O)[O-])cc([N+](=O)[O-])c3-c3c2cc([N+](=O)[O-])cc3[N+](=O)[O-])cc1	42.0%*
CCOC(=O)c1c(C)n(-c2ccccc2)c2ccc(OC(=O)c3ccco3)cc12	i
CCC(=O)N1CCc2cc(S(=O)(=O)NC(C(=O)NCc3cccnc3)C(C)C)ccc21 (centres undefined)	i
Cc1csc(C(C)N(C)C(=O)CC2(c3ccccc3)CC(=O)N(Cc3ccncc3)C2=O)n1 (centres undefined)	i
COc1cccc(NC(=O)c2ccc(C(=O)Nc3cccc(OC)c3)cc2)c1	i
COc1cccc(NC(=O)N[C@H]2C[C@@H](c3nc(-c4ccccc4)no3)N(C)C2)c1	i
O=C(c1ccc(Cl)cc1)N1CCC(C(=O)N2CCC(Cc3ccccc3)CC2)CC1	i
CC1=NN(c2ccccc2)C(=O)/C1=C\c1ccc(N2CCOCC2)cc1	40.0%*
CC(C)CNC(=O)NCCc1nc2cccnc2n1Cc1ccccc1	i
Cc1ccccc1-c1nc(Cn2cncn2)c(C)o1	i
Cc1cc([N+](=O)[O-])ccc1NC(=O)CC(C)c1ccccc1 (centres undefined)	i
SMILES	ST2 IL33 inh
Cc1cc(N2CCN(c3cc(N4CCN(CCO)CC4)ccc3[N+](=O)[O-])CC2)c2ccccc2n1	i
O=C(Nc1ccccc1F)c1ccc([N+](=O)[O-])cc1	i
O=C1C(=O)N(CCN2CCOCC2)C(c2cccs2)C1=C(O)c1ccc(Cl)cc1 (centres undefined)	i
COc1ccc(C(=O)N2CC[C@@H](CC(=O)O)[C@@H](CCN3CCCN(C(C)=O)CC3)C2)cc1	39.0%*
CC(=O)Nc1ccc(S(=O)(=O)Nc2nc3ccccc3nc2Nc2cccc(O)c2)cc1	i
CC1CC(C)CN(S(=O)(=O)c2ccc(Cl)cc2)C1 (centres undefined)	i
CC(=O)NC1=NN(C(C)=O)C2(CCCc3ccccc32)S1 (centres undefined)	i
Cc1cc2ccccc2c(=O)n1CC(=O)N1CCCCCC1	i
Cc1ccc(-c2csc(NC(=O)CCCC(=O)O)n2)c(C)c1	i
COc1ccc(/C=C(\C#N)[N+](=O)[O-])cc1	i
CCC(C)NC(=O)CSc1nc2nc(C)c(Cc3ccccc3Cl)c(C)n2n1 (centres undefined)	i
Cn1c(=O)cc(SCC(=O)N2CCC(Cc3ccccc3)CC2)c2ccccc21	i
CCc1ccccc1NC(=O)CSc1nnc(-c2ccncc2)n1-c1ccccc1	i
O=C(NCC1CCCN(Cc2ccn[nH]2)C1)C1(c2ccc(Cl)cc2)CC1 (centres undefined)	i
Cc1cc(OC(C)C)nc(-c2ccccc2O)n1	i
COc1ccc(/C=C2\N=C(c3ccc(-c4ccccc4)cc3)OC2=O)cc1	i
OCCN=c1scc(-c2ccc(Br)cc2)n1-c1ccccc1	39.0%*
Cc1c(-c2ccc(Cl)cc2)n[nH]c1C(=O)N1CCCC2(CNC(=O)O2)C1 (centres undefined)	i
CCn1cnc2cc(NCc3ccc(OC)c(OC)c3)ccc21	i
CC(=O)c1ccc(NC(=O)c2ccc3nc(-c4ccco4)c(-c4ccco4)nc3c2)cc1	40.0%*
CCOc1ccc2c(=O)c(-c3ccc(F)cc3)c(C)oc2c1	i
Cc1cccc(N2C(=O)CC(Sc3nccc(C)n3)C2=O)c1 (centres undefined)	i
COc1cccc(C2=NN(C(=O)Cc3ccc([N+](=O)[O-])cc3)C(O)(C(F)(F)F)C2)c1 (centres undefined)	i
COc1ccc(Cc2nn[nH]n2)cc1OC	i
CCc1ccc(Nc2nnc(Cc3ccccc3)c(=O)[nH]2)cc1	i

High-throughput results: PubChem BioAssay, Paczesny and Yang Labs, IUPUI and University of Michigan
